ERb coact inh: inhibitors of ERβ-SRC1 coactivator interaction, primary screen, biochemical, TR-FRET, ERβ LBD, SRC-1 peptide. inhibition, % at 25.6 µM. AID 633, 2007. 86,000 compounds, 1.3% hits. Estrogen receptor beta (Homo sapiens), Q92731. TR-FRET ER-beta LBD / SRC1-Cy5 peptide binding; receptor agonist-loaded with 1 µM estradiol;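 active = compounds whose percent inhibition of the receptor-coactivator binding signal exceeds about 50% in the single-dose screen, limit read from the data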;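 note: 0% = receptor plus peptide wells without compound and 100% = peptide-only wells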
ERa coact inh: ERα–SRC-1 coactivator interaction inhibitors, primary screen, biochemical, TR-FRET, ERα LBD, estradiol-bound; Estrogen receptor (Homo sapiens), P03372; TR-FRET ER-alpha LBD / SRC-1 peptide; inhibition, % at 25.6 µM; 86,000 compounds, 1.7% hits; AID 629, 2007; in the data active = inhibition above about 50%;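 note: 0% = receptor plus peptide control and 100% = peptide only without receptor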
EphB4 ephrin blk: EphB4-ephrin-B2 interaction antagonists, primary screen, biochemical, TNYL-RAW peptide probe, fluorescence polarization; EphB4 LBD / TNYL-RAW-Alexa532 peptide; 97,000 compounds, 0.15% hits; Ephrin type-B receptor 4 (Homo sapiens), P54760; AID 720, 2007; inhibition, % at 7 µM;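 active = inhibition above the screen-wide mean inhibition plus 3 SD, cut at about 15% in these data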;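 note: 0% = DMSO wells and 100% = excess unlabeled TNYL-RAW peptide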
ERa coact pot: enhancers of ERα–SRC-1 coactivator binding, primary screen, biochemical, TR-FRET, ERα LBD, low estradiol; Estrogen receptor (Homo sapiens), P03372; 86,000 compounds, 1.3% hits; coactivator binding (% of control), % at 25.6 µM; TR-FRET ERalpha-LBD/SRC-Cy5 coactivator binding, 2 h; 100 = basal binding, no effect; in the data active = activity above about 200%;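 note: binding measured in presence of low estradiol as agonist stimulus; 0% = peptide alone without receptor and 100% = receptor with peptide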
* hit, by the source's call; · = no result given; [ ] = remark or other dose. Sampled rows, rich in hits. Any-hit rate of the full collection: about 2.8%.

SMILES	ERb coact inh	ERa coact inh	EphB4 ephrin blk	ERa coact pot
Cc1cc2c(c(=O)o1)C(C13C=CC(CC1)C3)C(C#N)=C(N)O2 (stereo not given)	-5	-8	-7	101
Cc1cc(SCC(=O)NC(=O)NCc2ccco2)nc2c(C)cccc12	50	65*	·	60
CC1(C)CC(NC(=O)c2coc(=O)c(Br)c2)CC(C)(C)N1	-2	-6	-3	123
N=c1c(S(=O)(=O)c2ccccc2)cc2c(=O)n3ccccc3nc2n1Cc1ccco1	79*[fluorescence artefact?]	76*[fluorescence artefact?]	10	49
Cc1c(Br)cc(C(=O)NCc2ccco2)c(C)c1C	24	51*	·	99
O=C(Nc1cccc(C(F)(F)F)c1)c1cc(-c2ccc(F)cc2)on1	8	4	5	112
CC1=C2C(CCS2(=O)=O)CC2(C1)C(=O)OC(C)(C)OC2=O (stereo not given)	17	2	0	84
CCn1c(COc2ccc3c(c2)OCO3)nnc1SCC(=O)c1ccc(Cl)cc1	36	30	5	121
CCOc1ccc2nc(NC(=O)CCC(=O)c3cccs3)sc2c1	51*	60*[fluorescence artefact?]	-2	62
COc1cccc(OCc2nc3ncc(Br)cc3[nH]2)c1	8	4	-3	104
COC(=O)c1ccccc1NC(=O)CN1CCN(C23CC4CC(CC(C4)C2)C3)CC1	-6	-5	·	82
COc1ccc(-c2ccc(-c3noc(-c4cccc(OC)c4)n3)c(OC)n2)cc1	·	·	2	·
Cc1cc(NC(=O)CSc2ncnc3sc4c(c23)CCC(C)C4)no1 (stereo not given)	24	22	·	375*[fluorescence artefact?]
CC(C)(C)C(=O)N1CCN(c2c(Cl)cccc2[N+](=O)[O-])CC1	·	·	-6	·
COc1cccc(NC(=O)c2nnn(Cc3ccc(Br)cc3F)c2N)c1	-24	-3	·	270*
CCOC(=O)c1c2c(n(C)c1COC)C(=O)C(=O)c1ccc(Br)cc1-2	33	85*	4	57
Cc1sc2nc3c4ccccc4c(NCc4ccco4)nn3c(=O)c2c1C	32	56*[fluorescence artefact?]	-3	82
CS(=O)(=O)c1nc2ccccc2n1Cc1ccccc1	-9	0	0	107
CCOCCCn1c(=N)c(C(=O)NCc2ccc3c(c2)OCO3)cc2c(=O)n3ccccc3nc21	24	36	-6	73
O=C(Nc1ccccc1C(=O)O)c1ccc2ccccc2n1	91*[fluorescence artefact?]	1	-8	94
CCOC(=O)N1CCN(C(=O)c2ccc3c(=O)n(CCC4=CCCCC4)c(=S)[nH]c3c2)CC1	31	26	2	208*
CC(C)Cn1cc(C(=O)N2CCN(c3ccccn3)CC2)c2c3ccccc3n(C)c2c1=O	-4	1	-12	62
Cn1cnnc1SCC(=O)c1cc2ccccc2oc1=O	15	24	-14	88
Cc1csc(C(C#N)C(=O)c2ccncc2)n1 (stereo not given)	63*	32	·	65
COc1ccc2c(c1)c(=O)oc1cc(OCC(=O)N3CCC(C)CC3)ccc12	60*	59*	-2	133
SMILES	ERb coact inh	ERa coact inh	EphB4 ephrin blk	ERa coact pot
COc1cc(S(=O)(=O)Nc2ccccc2C)ccc1Cl	-7	-2	0	86
CCCCOC(=O)CSc1nc(N)c(C#N)c(-c2ccc(OCC)cc2)c1C#N	76*[fluorescence artefact?]	51*[fluorescence artefact?]	-4	215*[fluorescence artefact?]
Cc1ccc(-c2nn3c(C)nnc3s2)cc1NC(=O)c1ccc(Br)o1	6	3	-8	116
O=C(Nc1cc(C(F)(F)F)cc(C(F)(F)F)c1)c1ccc(Cn2cc(C(F)(F)F)ccc2=O)cc1	·	·	1	·
COc1cccc(/C=C2\N=C(SC)SC2=O)c1OC	2	-2	·	108
Cc1nn(CC(=O)Nc2ccccc2)c(=O)c2ccccc12	-22	-13	6	99
COc1ccc(-n2nnnc2-c2cn(C)nc2C(F)(F)F)cc1	·	·	-4	·
CC(C)Sc1nc(SCC(=O)NCc2ccco2)c2c3c(sc2n1)COC(C)(C)C3	0	1	·	195
CN(C)C(CNC(=O)c1cccc(S(=O)(=O)N2CC3(C)CC2CC(C)(C)C3)c1)c1ccco1 (stereo not given)	7	0	·	83
O=C(COc1cccc2ccccc12)NNC(=O)c1cccs1	·	·	5	·
CC(=O)c1ccc(N2CCN(C(=S)Nc3ccccc3)CC2)cc1	·	·	6	·

High-throughput results from PubChem BioAssay.
